# An excerpt weighted towards active compounds, which were near 4% of everything screened.
# Nox1 inh: blocks human NADPH oxidase 1 activity | Q9Y5S8 | HT29 cells, luminol chemiluminescence ROS | inhibition, % at 6.7 µM | 16,000 compounds, 0.81% hits | AID 1792
# OPRK1 antag MB: OPRK1 (human) antagonism, Maybridge screen | P41145 | OPRK1 cells, antagonist mode, fluorescence readout | inhibition, % at 9 µM | 16,000 compounds, 0.4% hits; in the data active = inhibition above about 50%
# NOTCH ag: activates NOTCH signaling in reporter cells; NOTCH signaling luciferase reporter cells, luminescence; activation, % at 2.5 µM; 15,000 compounds, 0.4% hits; AID 434982; in the data active = activation above about 2.2%
# S1P1 agonist: activates the human S1P1 receptor; P21453; S1P1 agonist cell-based reporter assay; activation, % at 4.5 µM; 16,000 compounds, 1.5% hits; AID 1044; in the data active = activation above about 80%
# PME-1 Maybridge: inhibitors of human PME-1 in Maybridge library; inhibition, % at 9 µM; AID 2291; 16,000 compounds, 0.5% hits; recombinant PME-1, FP-Rh probe fluorescence polarization; in the data active = inhibition above about 30%
# Target sequence (Q9Y570 whole entry, looked up): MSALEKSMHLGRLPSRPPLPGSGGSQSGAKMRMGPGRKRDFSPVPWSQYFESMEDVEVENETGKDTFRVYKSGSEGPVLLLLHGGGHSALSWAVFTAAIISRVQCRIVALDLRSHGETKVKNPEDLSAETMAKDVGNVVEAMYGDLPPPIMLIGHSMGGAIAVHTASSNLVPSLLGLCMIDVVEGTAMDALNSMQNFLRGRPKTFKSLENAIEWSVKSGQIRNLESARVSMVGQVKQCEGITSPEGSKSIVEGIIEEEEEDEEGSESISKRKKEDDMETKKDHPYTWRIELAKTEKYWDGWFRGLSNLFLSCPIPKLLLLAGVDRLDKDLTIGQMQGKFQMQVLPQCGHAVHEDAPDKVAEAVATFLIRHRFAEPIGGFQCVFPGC
# Luminol counter: counter-screen for Nox1 inhibitors: inhibitors of luminol chemiluminescence. HRP/luminol/H2O2 chemiluminescence counterscreen. 16,000 compounds, 0.4% hits. inhibition, % at 6.7 µM; note: reference of the scale not given here
# * marks the source's active call; other numbers are inactive results; · = no result given. Cut-off read from the data, not from the text of the source, unless noted: active = inhibition above about 75%; inactive = the rest.
SMILES,Nox1 inh,OPRK1 antag MB,NOTCH ag,S1P1 agonist,PME-1 Maybridge,Luminol counter
CN1CCN(c2ccc(CNC(=O)C3CCCCC3)cc2)CC1,-76.0,2.8,-0.7,-29.0,-4.7,1.1
Cc1cc(=O)n2ncnc2n1CC(=O)NNC(=S)Nc1ccc(Cl)cc1Cl,7.5,-1.1,-0.4,-15.8,1.2,75.1*
S=C(NCc1ccco1)Nc1ccc(C2=NCCO2)cc1,10.1,10.0,-0.2,-13.1,2.0,0.3
CCCCNC(=O)O/N=C(\N)Cc1cccs1,17.5,-8.5,1.0,3.5,0.6,-5.1
N#CC(C#N)=NNc1ccc(F)cc1F,30.3,17.8,-0.3,104.7*,14.7,9.8
CCOC(=O)N/N=C/c1sc2ccccc2c1C,-40.6,-0.2,-0.2,14.7,3.2,4.0
COc1ccc(NS(=O)(=O)c2cn(C)cn2)cc1,-25.9,24.2,-0.4,-3.8,2.4,-2.2
NS(=O)(=O)c1ccc(NNC(=O)c2c(F)cccc2Cl)cc1,80.7*,6.1,0.2,-10.4,10.9,3.3
O=[N+]([O-])c1ccc(C23CC4CC(CC(C4)C2)C3)cc1,-14.5,7.5,-0.3,-26.2,22.0,4.0
N/C(=N\OC(=O)c1ccc(Cl)cc1)c1ccc(S(=O)(=O)N2CCOCC2)cc1,-43.0,2.9,-0.9,3.1,-0.1,-1.2
O=c1c2ccccc2oc2cc(O)ccc12,-1.5,-2.6,-0.1,-16.1,6.2,-5.2
Cc1nnsc1C(=O)NCCSCc1ccc(Cl)cc1Cl,0.0,-19.8,·,-1.6,9.9,-4.4
O=C(NCc1ccccn1)c1cccc(C(F)(F)F)n1,-1.6,9.4,0.5,-7.6,9.1,-6.3
CC(=O)Nc1sc(=Nc2ccc(C)c(C)c2)n(C(C)=O)c1-c1ccc2c(c1)OCO2,29.4,-11.0,-0.9,-7.8,35.3*,3.9
CCN(CC)c1ccc(N=Nc2ccc(Br)cn2)c(O)c1,40.9,43.1,-0.5,85.5*,20.2,42.2
CCc1ccnc(NS(=O)(=O)c2cccs2)c1,5.0,16.9,0.0,-5.2,5.8,-5.2
COCCOc1cc2ncnc(N3CCC(C(=O)O)CC3)c2cc1OCCOC,-56.5,-21.1,-0.8,113.4*,0.6,2.4
O=C(Nc1ccccc1)Nc1ccc(Oc2cccc(C(F)(F)F)c2)nc1,-23.5,-0.4,-0.5,86.7*,-80.3,0.0
CN(C)c1ccc(NC(=O)Nc2ccc(OCc3ccccc3)cc2)cc1,107.5*,13.6,-0.2,6.8,2.0,-3.7
O=C1c2cccc3c([N+](=O)[O-])ccc(c23)C(=O)N1NCCO,-8.0,41.3,-0.7,22.5,18.5,-1.3
O=C1c2cccc3c([N+](=O)[O-])ccc(c23)C(=O)N1Cc1cccnc1,-5.4,24.0,-1.1,-1.9,32.9*,-4.2
Clc1ccc2nc3c(nc2c1)Nc1ccccc1S3,20.0,90.3*,·,63.6,9.2,2.2
CCn1c(SCC(=O)O)nc2cc(Cl)c(Cl)cc21,9.6,19.1,-0.2,-4.4,7.6,-6.1
Cc1nc(C(F)(F)F)c(C(=O)NNc2ncc(C(F)(F)F)cc2Cl)s1,85.3*,-5.4,0.3,13.1,-1.2,5.7
Cc1cc(=O)n2c([nH]c3ccccc32)c1C#N,31.5,2.5,0.2,1.5,20.1,84.8*
SMILES,Nox1 inh,OPRK1 antag MB,NOTCH ag,S1P1 agonist,PME-1 Maybridge,Luminol counter
CN(C(=O)c1cc(C(C)(C)C)nn1C)c1nnc(C(F)(F)F)s1,-52.6,-4.2,-0.7,-4.5,-1.0,-0.3
OCc1ccc(-c2cc(C(F)(F)F)cc(C(F)(F)F)c2)o1,-5.1,-18.2,-0.1,-10.6,9.1,-3.3
CCOC(=O)c1cnc2cc(-c3ccccc3)nn2c1C,3.1,10.0,0.1,-5.0,3.4,-1.5
CC(C)(C)c1ccc(Oc2ccc(NC(=O)c3ccco3)cn2)cc1,25.8,11.2,0.1,37.6,3.4,-6.1
O=C(NCc1ccccn1)c1cccnc1SCCS(=O)(=O)c1cccc(C(F)(F)F)c1,-44.8,21.1,-0.5,116.9*,-6.9,3.3
Cc1c(Cc2c(Cl)cccc2Cl)c(=O)oc2cc(O)ccc12,-102.3,1.3,-0.4,49.0,32.8*,-36.1
O=C(C1CCCO1)N1CCN(S(=O)(=O)c2cc(S(=O)(=O)c3ccccc3)cs2)CC1 (centres undefined),6.7,-4.5,-0.5,29.7,11.1,-7.5
COc1ccc(-c2cc(C(F)(F)F)n3nc(-c4ccco4)cc3n2)cc1OC,-28.4,-11.9,-0.5,52.5,-14.4,2.7
S=C(NCc1ccco1)Nc1cccnc1,-44.2,9.1,-0.1,119.7*,0.1,5.8
Cc1ccc(NC(=O)Nc2ccc(OCc3ccccc3)cc2)cc1NS(C)(=O)=O,15.8,-4.8,·,88.1*,3.7,-15.8
Cc1n[nH]c(=S)n1-c1ccc(OCc2ccccc2)cc1,-12.5,19.2,-0.9,-5.3,1.5,0.1
O=C(CSCCS(=O)(=O)c1ccccc1)NNC(=O)c1ccccc1Cl,-47.0,-12.2,0.0,9.7,4.6,-2.2
CN1CCN(c2ccccc2/C=N\Nc2cc(Cl)ccc2Cl)CC1,-50.0,-20.3,-0.4,-8.9,6.4,3.8
CC(=O)N1CCC(C(=O)O/N=C(\N)c2ccc(Cl)cc2)CC1,-3.1,126.2*,-0.1,17.2,3.8,4.1
O=C(CCN1CCC(c2ccc(Cl)s2)=N1)c1ccc(Cl)s1,-36.8,-6.1,3.4*,11.1,-1.2,-2.1
O=[N+]([O-])c1cccnc1Sc1cc(Cl)ccc1Cl,-43.2,-3.6,-0.1,19.4,1.8,2.9
COc1ccc(Oc2ccc([N+](=O)[O-])cc2-c2nc(CS(=O)(=O)c3ccc(F)cc3)no2)cc1,-24.2,-15.1,-0.1,9.3,-4.5,4.6
CC(C)(C)c1ccc(C(=O)c2ncc[nH]2)cc1,-55.7,-3.1,-0.7,102.8*,0.9,2.5
CSC(=NC(C)(C)C)Nc1ccccc1Cl,-4.8,1.7,0.5,15.8,0.1,-6.0
CC(=O)N1CCC(NC(=O)Oc2ccc(Cl)cc2)CC1,-19.4,3.6,0.0,0.5,0.9,-1.8
N#CC(C#N)=C1c2cc(S(N)(=O)=O)cc([N+](=O)[O-])c2-c2c1cc(S(N)(=O)=O)cc2[N+](=O)[O-],34.2,5.0,-0.3,-13.7,72.7*,7.9
Nc1nnc(Sc2cc3c(cc2[N+](=O)[O-])C(=O)NC3=O)s1,76.0*,5.8,1.1,7.1,-2.6,-1.3
O/N=C/c1ccc(-c2cc(C(F)(F)F)cc(C(F)(F)F)c2)o1,-57.2,-5.4,0.3,92.0*,-5.4,-1.0
O=C(c1ccc(OC(F)(F)F)cc1)c1ncc[nH]1,-14.0,-21.4,-0.2,-15.6,-1.4,1.3
O=S(=O)(Nc1ccc(N2CCCCC2)cc1)c1cc(S(=O)(=O)c2ccccc2)cs1,103.5*,5.0,-0.1,48.0,21.9,15.8
c1csc(C2=Nn3c(Cn4nnc5ccccc54)nnc3SC2)c1,-10.5,-21.2,-0.3,-3.8,1.8,-0.9
Cc1nc(C)c(-c2n[nH]c(=S)n2C)s1,5.7,5.1,-0.1,-3.0,3.4,99.7*
O=[N+]([O-])c1cccnc1SCc1csc2ccc(Cl)cc12,-96.5,13.8,-0.5,105.5*,-5.6,3.2
O=S(=O)(O)c1ccc(N=Nc2ccc(O)cc2O)cc1,-64.7,-2.6,-0.1,3.5,3.3,12.9
CCOC(=O)c1nnc2c3c(-c4ccccc4)c(-c4ccccc4)nnc3nn2c1C,-5.6,5.5,-0.6,101.4*,4.0,10.2
